Hits are enriched below; roughly 12% of the tested compounds scored in any of these assays.
G9a block: qHTS Assay for Inhibitors of Histone Lysine Methyltransferase G9a. Histone-lysine N-methyltransferase EHMT2 (Homo sapiens), Q96KQ7. G9a H3K9 monomethylation, AlphaScreen, 2 h. Potency, µM (highest dose often 102 µM), without a hit: top-dose activity, negative = inhibition, actives largely listed as inhibitors. 350,000 compounds, 8.8% hits; note: % is set by controls: 0 for no effect and ±100 for the full control effect; nearly all actives have a fitted effect of over 75% in size
Target sequence (Q96KQ7 913-1193 limits assumed): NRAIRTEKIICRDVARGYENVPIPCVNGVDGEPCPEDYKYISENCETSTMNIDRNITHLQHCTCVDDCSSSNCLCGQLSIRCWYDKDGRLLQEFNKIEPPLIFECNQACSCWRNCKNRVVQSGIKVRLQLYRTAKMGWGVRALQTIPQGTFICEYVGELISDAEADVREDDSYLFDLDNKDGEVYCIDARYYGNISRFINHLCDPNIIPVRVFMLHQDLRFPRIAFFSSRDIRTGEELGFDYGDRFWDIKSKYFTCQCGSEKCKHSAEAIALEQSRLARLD
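Enzyme 20 nM + cpd, 15 min RT; add b-H3K9 pep 500 nM / SAM 20 uM; 2 h RT; anti-H3K9me1 Ab 0.5 ug/mL + SA donor / anti-rabbit acceptor beads 20 ug/mL each, 10 min; AlphaScreen read.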
BAZ2B block: qHTS Assay for Inhibitors of BAZ2B. 360,000 compounds, 4.4% hits. AID 504333, 2011. AlphaScreen BAZ2B-H3K14Ac peptide displacement. Potency, µM (series often up to 114 µM), without a hit: top-dose activity change, negative = inhibition, hits mostly inhibitors; note: % is set by controls: 0 for no effect and ±100 for the full control effect; nearly all actives have a fitted effect of over 60% in size
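Complex of BAZ2B and biotin-H3K14Ac (50 nM apiece) forms over 30 min at RT, then faces library compounds up to 110 uM for another 30 min; AlphaScreen beads added, 20 min dark incubation, luminescence read.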
JMJD2A Tudor inh: qHTS Assay for Inhibitors of JMJD2A-Tudor Domain; Lysine-specific demethylase 4A (Homo sapiens), O75164; AlphaScreen JMJD2A-Tudor / H3K4me3 peptide binding; Potency, µM (highest dose often 114 µM), without a hit: at the highest dose activity change, negative = inhibition, most hits filed as inhibitors; 390,000 compounds, 4.4% hits; note: % is set by controls: 0 for no effect and ±100 for the full control effect; nearly all actives have a fitted effect of over 50% in size
HP1b chromo inh: HTS for Inhibitors of HP1-beta Chromodomain Interactions with Methylated Histone Tails | Potency, µM (titrated, usually from 114 µM), for inactives: at the highest dose activity change, negative = inhibition, most hits filed as inhibitors | Chromobox protein homolog 1 (Homo sapiens), P83916 | 390,000 compounds, 0.56% hits | AlphaScreen HP1-beta / biotin-H3K9me3 peptide binding | AID 540317, 2011; note: nearly all actives have a fitted effect of over 70% in size
Target sequence (P83916 whole entry, looked up): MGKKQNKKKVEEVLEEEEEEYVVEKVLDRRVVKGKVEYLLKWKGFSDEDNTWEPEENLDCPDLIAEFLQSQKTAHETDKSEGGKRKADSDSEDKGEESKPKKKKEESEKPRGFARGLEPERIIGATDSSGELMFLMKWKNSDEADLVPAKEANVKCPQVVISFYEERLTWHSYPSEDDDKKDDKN
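HP1-beta protein (50 nM final) preincubated 30 min at room temperature with biotinylated H3(1-18)K9me3 peptide (50 nM) in PBS pH 7.4, 0.01% Tween-20, then compound added for 30 min. AlphaScreen streptavidin donor/nickel chelate acceptor beads (10 ug/mL final), 30 min dark, luminescence read.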
TDP1 block: qHTS Assay for Inhibitors of Tyrosyl-DNA Phosphodiesterase (TDP1); AID 485290, 2010; 350,000 compounds, 0.28% hits; Potency, µM (highest dose often 130 µM), without a hit: at the top dose activity change, negative = inhibition, usual class: inhibitors; Tyrosyl-DNA phosphodiesterase 1 (Homo sapiens), Q9NUW8; recombinant TDP1, AlphaScreen DNA substrate cleavage; note: % is set by controls: 0 for no effect and ±100 for the full control effect; nearly all actives have a fitted effect of over 40% in size
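Here, a 5' biotin and 3' phosphotyrosine-FITC DNA oligonucleotide reports Tdp1 activity: intact substrate bridges AlphaScreen beads, while cleavage leaves a 3' phosphate and drops signal. All incubations at room temperature.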
Sfp inh: qHTS Assay for Inhibitors of Bacillus subtilis Sfp phosphopantetheinyl transferase (PPTase); 310,000 compounds, 3.5% hits; Potency, µM, inactives show largest response in the series, negative = inhibition, actives largely listed as inhibitors; 4'-phosphopantetheinyl transferase ffp (Bacillus subtilis), Q9F4F7; AID 1490, 2009; Biochemical Sfp PPTase activity, qHTS;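 note: the enzyme is Sfp with the accession as filed and its product quenches rhodamine fluorescence; 0% = enzyme reaction without inhibitor and -100% = no enzyme wells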
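Buffer: 50 mM Hepes-Na pH 7.6, 10 mM MgCl2, 0.01% Nonidet P-40, 0.01% BSA. Enzyme 15 nM, pre-exposed to compound 15 min; substrates then added and fluorescence change tracked over 30 min.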
* marks the source's active call; other numbers are inactive results; u = inconclusive; x = no result shown; ! = repeats disagree; [ ] = dose if it differs, or a comment. Calls come from the whole dose curve; as a rule, active = well fitted curve in the direction sought with a large enough effect; inconclusive = small, poorly fitted or top-dose-only effect, or another doubt; inactive = no such curve, though single readings can be large; an effect the other way counts as inactive or inconclusive. Potency is the fitted concentration of half-maximal effect.

SMILES | G9a block | BAZ2B block | JMJD2A Tudor inh | HP1b chromo inh | TDP1 block | Sfp inh
Cc1cc(=O)n(C(C)C(=O)N2CCCc3ccccc32)c2c1c(C)nn2-c1ccccc1 (configuration not stated) | 10%[59 µM] | u | -15% | -16% | 7% | x
S=c1[nH]nc(COc2ccc(Cl)cc2)n1-c1ccccc1 | 15%[0.501 µM] | -5% | -19% | 23% | x | 13%
Cc1ccccc1Cn1c(=N)n(CC(=O)c2ccc([N+](=O)[O-])cc2)c2ccccc21 | -10%[59 µM] | u | -30% | 5% | 4% | -7%
C=CC(=O)Nc1cccc(Oc2ccnc(Nc3ccc(N4CCN(C)CC4)cc3)n2)c1 | x | x | 45µM* | u | x | x
O=C(O)C1(C(=O)O)CCC1.[NH2-].[NH2-].[Pt+2] | x | x | x | x | 23% | 6.3µM*
O=C(NCCc1nc(-c2ccccc2Cl)no1)C1CCCCC1 | x | x | -8% | 68% | x | x
CN1CCN(CC(O)COc2ccc(Cl)cc2)CC1 (configuration not stated) | 56µM* | -7% | -13% | 5% | 2% | 19%
Cc1[nH]n2c(=O)cc(C(C)(C)C)nc2c1-c1ccccc1 | 15% | 2% | -29% | 10% | 9% | 0%
COc1ccc(OC)c(NC(=O)N(C)CCc2c(C)nn(C)c2C)c1 | 1%[12.7 µM] | -3% | 1% | 50% | 6% | x
COc1ccc(/C=C2\SC(=S)N(NS(=O)(=O)c3ccc(C)cc3)C2=O)c(OC)c1 | -46% | u | 56µM* | -19%[57 µM] | x | -26%
C#CCOCCOCCOCCNc1nc(N2CCN(C(=O)Cn3cc(CCO)nn3)CC2)nc(N2CCN(C(=O)[C@H](C)n3cc(CCCN=C(N)N)nn3)CC2)n1 | x | x | -33% | 9% | x | x
COc1cc(CN2CCN(C(=O)c3cccc4ccccc34)CC2)cc(OC)c1OC | 20µM* | 56µM* | 20µM* | u | x | -3%
COc1ccc(CCN(C)C(=O)C2CCCN(C3CCN(Cc4ccccc4)CC3)C2)cc1OC (configuration not stated) | 32µM* | 35µM* | 7.9µM* | 22µM* | 5% | -24%
CCCNC(=O)c1c(CSc2ccc(Cl)cc2)noc1C(=O)NCc1ccccc1 | x | x | 9% | 81% | x | x
CS(=O)(=O)c1ccc(C(=O)N2CCc3ccccc3C2)cc1 | 7% | x | -19% | 8% | 3% | 21%
COc1cc(OC)c(NS(=O)(=O)c2ccc3c(c2)NC(=O)CO3)cc1Cl | 27% | -15% | 16µM* | 6% | 4% | 11%
NS(=O)(=O)c1ccc(N/N=C/c2ccccc2C(=O)O)c([N+](=O)[O-])c1 | -31% | 10% | -15% | -10% | 4% | -2%
C=CCn1c(SCc2nc3sc(C(=O)O)c(C)c3c(=O)[nH]2)nnc1-c1ccc(F)cc1 | 27%[12.7 µM] | -18% | -16% | 23% | x | 26%
COc1ccccc1CNS(=O)(=O)CCNCCc1ccccc1 | x | x | -11% | 21% | x | x
CCOc1ccc(NC(=O)CN(C)C(=O)CN2C(=O)NC3(CCCC3)C2=O)cc1OCC | 56µM* | -6% | -14% | -11% | -1% | x
CCCCC(=O)NC(=S)NNC(=O)c1ccc(OC)cc1 | 3%[12.7 µM] | 4% | -1% | 36% | 5% | 1%
C=CCN1C(=O)c2ccc(C(=O)N(C)CC(=O)Nc3cccc(F)c3)cc2C1=O | 30% | -3% | -12% | 17% | 2% | 15%
O=C1/C(=C/N(C(=O)c2ccco2)c2ccc(Br)cc2)Sc2ccccc21 | 45µM* | u | 56µM* | u | 3% | -4%
CCn1nc(C(=O)OCC(=O)c2ccc3c(c2)OCCO3)c2ccccc2c1=O | u | -23% | 50µM* | -2% | x | 5%
Cc1cc(C)n(C(=O)CSc2ccc(Cl)cc2)n1 | x | -5% | 11% | 28% | 3% | 10%
SMILES | G9a block | BAZ2B block | JMJD2A Tudor inh | HP1b chromo inh | TDP1 block | Sfp inh
COc1cccc(Nc2nc3ccc(C)cc3nc2-n2nc(C)cc2C)c1 | 392%[59 µM] | 355% | 195% | 314% | x | x
S=C(NCCCc1cnc[nH]1)NCCCN(Cc1ccc(Cl)cc1)c1ccc(-c2ccccc2)cn1 | x | x | 50µM* | u | x | x
CCSc1nc(C2CC2)cc(-c2cccs2)c1C#N | 131%[59 µM] | 213% | 291% | 162% | x | -10%
CC(=O)NC1(C(F)(F)F)C(=O)Nc2c1c(=O)[nH]c(=O)n2Cc1ccco1 (configuration not stated) | -20%[59 µM] | -39% | -20% | 28% | -2% | -14%
COc1ccc(OC)c(C(=O)NC(CC(N)=O)c2ccc(NCCN3CCCCC3)c([N+](=O)[O-])c2)c1 (configuration not stated) | u | -6% | -17% | 49% | x | 15%
Cc1ccccc1CN1CCCN(CC(=O)Nc2c(C)cccc2C)S1(=O)=O | 29%[59 µM] | -2% | -26% | -3% | 4% | x
CC1(CCc2ccc3c(c2)OCO3)NCCc2c1[nH]c1ccccc21 (configuration not stated) | 50µM* | -38% | u | 14% | x | 2%
CCN(CC)c1ccc2c(Cl)c(Br)c(=O)oc2c1 | 9%[0.0925 µM] | 163% | 104%[57.1 µM] | 466% | x | 56µM*
O=C(c1ccc(Cl)c(Cl)c1)N1CCC(=O)N(C(CO)Cc2ccccc2)CC1 (configuration not stated) | x | x | 35µM* | -22% | x | x
CCN(CC(=O)NCc1ccc(Cl)cc1)C(=O)COc1cccc(C(F)(F)F)c1 | -28% | -23% | -25% | 36% | -8% | x
CCOc1ccc(CCNC(=O)c2ccc3c(c2)nc2n3CCOC2)cc1OCC | 7%[59 µM] | 4% | 5% | 26%[57 µM] | 3% | x
Cc1nc(N[C@@H](Cc2c[nH]c3ccccc23)C(=O)O)c2oc3ccccc3c2n1 | 5.6µM* | 56µM* | -23% | 27% | -8% | 12%
Cc1nc(Nc2ccc(Cl)c(Cl)c2)sc1C(=O)Nc1ccccc1 | u | -32% | 22µM* | -13% | 6% | 5%
CCc1oc2ccccc2c1C(=O)c1cc(I)c(O)c(I)c1 | -40%[59 µM] | x | x | x | 4% | 40µM*
Cc1ccc(CN2CCSc3ccc(C(=O)NCc4ccco4)cc32)cc1 | 71µM* | -18% | -32% | -9% | 8% | 7%

High-throughput results deposited in PubChem by National Center for Advancing Translational Sciences (NCATS).
